CHO-K1 Ca PAM: M1 PAM counterscreen hit in parental CHO-K1 cells. ATP EC20, Fluo-8 calcium fluorescence; 0% at ATP EC20, 100% at ATP max. activation, % at 3 µM. 0.02% of 360,000 active;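 active = activation above the run cutoff, the mean activation of all test compounds plus 3 SD, cut at about 40% in these data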;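 also: peak over basal fluorescence ratio in a 140 s read after ATP addition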
CHRM1 PAM: potentiates human M1 receptor response to acetylcholine; CHO-K1 hM1, Fluo-8 calcium fluorescence, ACh EC20; 0% = ACh EC20, 100% = maximal ACh; activation, % at 3 µM; 0.088% of 360,000 active; in the data active = activation above about 19%, passing the limit was not always enough
Target sequence (P11229 whole entry, looked up): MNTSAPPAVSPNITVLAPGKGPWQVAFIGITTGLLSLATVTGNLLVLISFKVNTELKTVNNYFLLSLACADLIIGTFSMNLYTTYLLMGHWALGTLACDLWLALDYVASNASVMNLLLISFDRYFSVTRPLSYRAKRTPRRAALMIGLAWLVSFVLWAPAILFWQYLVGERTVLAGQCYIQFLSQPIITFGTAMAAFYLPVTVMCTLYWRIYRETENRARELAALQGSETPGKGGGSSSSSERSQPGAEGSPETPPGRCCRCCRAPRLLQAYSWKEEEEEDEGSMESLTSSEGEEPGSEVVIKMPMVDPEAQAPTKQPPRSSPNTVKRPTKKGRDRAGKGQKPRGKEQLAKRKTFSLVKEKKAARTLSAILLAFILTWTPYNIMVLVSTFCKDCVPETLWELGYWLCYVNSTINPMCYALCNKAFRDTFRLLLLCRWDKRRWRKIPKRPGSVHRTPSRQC
CHRM1 agonist: activates human CHRM1 receptor; P11229; CHO-K1 hM1, Fluo-8 calcium fluorescence, agonist mode; 0% DMSO, 100% acetylcholine EC100; activation, % at 3 µM; 0.33% of 360,000 active; AID 588814;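 active = activation above the run's mean compound activation plus 3 SD, cut at about 16% in these data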;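 also: peak over basal fluorescence ratio within a 140 s kinetic read after compound addition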
CHRM1 antagonist: blocks human M1 muscarinic receptor | inhibition, % at 3 µM | AID 588852 | 1.3% of 360,000 active | CHO-K1 hM1, Fluo-8 calcium fluorescence, ACh EC80 antagonist;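 active = percent inhibition above its own plate's cutoff, namely the mean of that plate's compound wells plus 3 SD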;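 also: peak over basal fluorescence ratio during 140 s after agonist addition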
CHO-K1 Ca antag: nonselective inhibitor or artifact in parental CHO-K1 cells; ATP-induced calcium, Fluo-8 fluorescence; inhibition, % at 3 µM; 0.6% of 360,000 active;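 active = inhibition above a per-plate cutoff, the plate's mean sample inhibition plus 3 SD, cut at about 24% in these data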
M1 ag parental: nonselective activator or artifact in parental CHO-K1 cells; 0.48% of 360,000 active; activation, % at 3 µM; AID 602248; Fluo-8 calcium fluorescence; scaled to maximal ATP response, vehicle zero; in the data active = activation above about 15%;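 also: untransfected CHO-K1 host cells lacking M1 receptor as counterscreen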
Large screens that a line does not name were inactive. An excerpt weighted towards active compounds, which were near 2.3% of everything screened.

Nc1nc(SCc2ccccc2Cl)c2ncn(C3OC(CO)C(O)C3O)c2n1 (stereo not given)	none
Cc1ccc(OCC(=O)OCC(=O)Nc2sccc2C(N)=O)cc1C	CHO-K1 Ca antag 33.4
COc1cc(C2N(C)C(=O)c3ccccc3N2C)ccc1O (stereo not given)	M1 ag parental 17
CN(C)C(CNC(=O)c1cc(Br)ccc1Cl)c1ccco1 (stereo not given)	M1 ag parental 17
Cc1ccc(S(=O)(=O)NCC(C)n2cncn2)cc1C (stereo not given)	none
COc1ccc(OCCOC(=O)c2ccc(F)c(S(=O)(=O)N3CCOCC3)c2)cc1	none
Cc1ccc2nc(SCC(=O)NCc3ccc4c(c3)OCO4)nc(=O)n2c1	CHO-K1 Ca antag 25.9
COc1ccc(CNc2ncnc3c2[nH]c2ccccc23)cc1	CHRM1 antagonist 37, M1 ag parental 19
CC1OC(CC(=O)O)CC2=C1C(=O)c1c(O)cccc1C2=O (stereo not given)	CHRM1 antagonist 46
C=CCn1c(C)cc(C(=O)COc2ccc(C)nc2[N+](=O)[O-])c1C	M1 ag parental 17.0
CC(=O)N1CCCc2cc(S(=O)(=O)N3CCCC(C(=O)N4CCN(c5ccccc5)CC4)C3)ccc21 (stereo not given)	M1 ag parental 16
CCC1(c2ccc(F)cc2)NC(=O)N(CC(=O)Nc2cccnc2Cl)C1=O (stereo not given)	CHRM1 agonist 16.8
CN1CCC(=C2c3ccccc3C(O)c3ccccc32)CC1 (stereo not given)	CHRM1 antagonist 100
CCCSC(=S)c1c(C)[nH]n(-c2ccccc2)c1=O	M1 ag parental 16
Cc1ccccc1OCCC(=O)NNC(=O)COc1cccc(F)c1	none
Cc1cccc(C(C)(C)C)c1OCCCCN1CCCC1	CHRM1 agonist 16
CN(C)C(=O)CSc1nnc(-c2cc(-c3cccs3)nc3ccccc23)o1	CHO-K1 Ca antag 26.7
COc1ccccc1C1=NOC(Cn2c(NCCCO)nc3c2c(=O)n(C)c(=O)n3C)C1 (stereo not given)	none
c1ccc2c(c1)[nH]c1c(N3CCC4(CC3)OCCO4)ncnc12	none
C/C(=N/NC(=O)c1cccs1)c1ccc(N2CCOCC2)cc1	CHO-K1 Ca antag 25.1
CCN1CCN(CC(=O)Nc2ccc(S(=O)(=O)N3C(C)CCCC3C)cc2)CC1 (stereo not given)	CHRM1 antagonist 24.1
O=C1[C@H]2C(c3ccccc3)=NN(c3ccccc3)[C@H]2C(=O)N1c1ccccc1	none
Cc1cccc(CSc2cccc3cccnc23)c1	none
CCCOc1ccc(CSc2nc3ccccc3[nH]2)cc1	CHRM1 antagonist 38.2
COc1cc(/C=C2\SC(=S)N(Nc3ncc(C(F)(F)F)cc3Cl)C2=O)ccc1O	CHRM1 antagonist 30
Cc1ccc(-c2nn(-c3ccc(F)cc3)cc2C(=O)NCCCN2CCCC2=O)cc1	none
CC(Oc1ccc(Cl)cc1)C(=O)N1CCN(C(=O)c2ccco2)CC1 (stereo not given)	none
Cc1cc(C(C)(C)C)ccc1OCCN1CCCC1	none
COC(=O)c1[nH]c2ccc(C)cc2c1NC(=O)CCN1CCN(Cc2ccc3c(c2)OCO3)CC1	CHRM1 antagonist 61
Cc1cc(C(=O)NNC(=O)c2ccc(C)c([N+](=O)[O-])c2)c(C)o1	none
CCOc1cccc(OCCOCCN(C)Cc2ccccc2)c1	CHRM1 antagonist 31
Cc1cccc2sc(N(CCCN(C)C)C(=O)c3ccco3)nc12	CHRM1 antagonist 76
Cc1cc(CSc2ccccc2)ccc1NC(=O)c1ccc(C)c([N+](=O)[O-])c1	none
Cc1ccc(C)c(CN2CCC(n3nccc3NC(=O)CCCc3ccccc3)CC2)c1	none
C/C(=N\O)C(=O)NCc1ccncc1	CHO-K1 Ca antag 25
Oc1ccc(C[C@H]2CNC(=S)N2CC2CCCN2C[C@H](Cc2ccc(O)cc2)N2C[C@H](Cc3ccccc3)N(CC3CCCCC3)C2=S)cc1 (stereo not given in full)	none
CC(=O)c1ccc(OCc2cc(C(=O)N3CCC(Oc4ccccc4C)CC3)no2)cc1	none
C=CCN1C(=O)CSc2ccc(C(=O)NCc3ccc(F)cc3)cc21	none
Cc1ccc(OCc2cc(C(=O)NC(C)Cc3cccc(C)n3)no2)cn1 (stereo not given)	none
CN(C)c1ccc(/C=C2\SC(=S)N(Nc3ncc(C(F)(F)F)cc3Cl)C2=O)cc1	CHRM1 agonist 37, CHRM1 antagonist 61, CHO-K1 Ca antag 39, M1 ag parental 21
COc1ccccc1CCNCc1ccc(OC)c(OCc2ccccc2)c1	CHRM1 antagonist 34, M1 ag parental 20
Cc1c(C)n(Cc2ccccc2)c2ncnc(Cl)c12	CHRM1 antagonist 35.1
CC(C)(C)C(=O)NC(=S)NNC(=O)c1ccc(Cl)cc1Cl	CHRM1 agonist 117.1, CHRM1 antagonist 87.0, CHO-K1 Ca antag 58.7, M1 ag parental 119.1
O=C(COc1ncnc2ccccc12)Nc1cc([N+](=O)[O-])ccc1F	M1 ag parental 16.5
CCN(CC(=O)NCC(=O)Nc1ccc(Br)cc1C)Cc1ccccc1	none
COc1ccc(NCC(=O)Nc2c(C)cccc2C)cc1S(=O)(=O)N1CCOCC1	none
CCOc1ccc(S(=O)(=O)Nc2cccc(C(=O)NCC(c3ccccc3)N(C)C)c2)cc1 (stereo not given)	none
Cc1c(C(=O)NCc2cccc([N+](=O)[O-])c2)sc(=O)n1Cc1ccc(F)cc1	CHRM1 antagonist 39
Cc1ccsc1C(=O)NNC(=O)COc1ccccc1Cl	CHO-K1 Ca antag 30.8
CCn1ccnc1CN(C)Cc1c(C(=O)N2C[C@@H](C)O[C@@H](C)C2)nc2ccc(Cl)cn12	none
CC(C)(C)c1ccc(CC(=O)N2CCC2(C)C(=O)Nc2cnc3ccccc3c2)cc1 (stereo not given)	CHRM1 antagonist 36
Cc1cc(C)nc(SCCCNCc2ccc(Br)cc2)n1	CHRM1 agonist 27
COc1cccc(-c2c(C(=O)N/N=C(\C)c3ccco3)nnn2-c2nonc2N)c1	none
CCOc1ccc(NC(=S)NC(=O)/C=C/c2ccc(Br)cc2)c([N+](=O)[O-])c1	CHRM1 antagonist 37
O=C(c1ccc(Cl)cc1)C1CCCN(Cc2ccc(Oc3ncccn3)cc2)C1 (stereo not given)	CHRM1 antagonist 62
CCN(CC)CCNC(=O)c1cc(Br)c(N)cc1OC	CHO-K1 Ca antag 35
Fc1ccccc1C1c2[nH]c3ccccc3c2CCN1CCCn1cccn1 (stereo not given)	CHRM1 antagonist 38.1
O=C(O)c1ccc(S(=O)(=O)NC2CCCc3ccccc32)cc1 (stereo not given)	none
